Consider 43 molecules from PubChem BioAssay AID651704 (Broad Institute, 2012).

The whole screen tested about 350,000 compounds, of which about 1,600 (0.46%) were called active. For the sample, actives were picked, then their nearest neighbours and some compounds at random. Unmarked numbers belong to inactive results.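 How the source made its calls: active means every replicate reaching a set inhibition limit, whatever the replicate mean (cut at about 25% in these data); inconclusive means mean inhibition reaches that limit but some replicates miss it; inactive means the rest.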

In this test the target is Protein AF-9 (Homo sapiens) (UniProt P42568). As to the kind of experiment: MLL-AF4/AF9 protein interaction blockers – biochemical, AlphaScreen, biotin-AF4 peptide, FLAG-AF9, single point, primary screen (AID 651704).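 Further: 0% = plate neutral control median and 100% = total signal loss.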 Particulars: biotin-AF4 peptide binding to FLAG-AF9, at 10 µM, active compounds read high.
Protein AF-9 (Homo sapiens), sequence (P42568 whole entry, looked up): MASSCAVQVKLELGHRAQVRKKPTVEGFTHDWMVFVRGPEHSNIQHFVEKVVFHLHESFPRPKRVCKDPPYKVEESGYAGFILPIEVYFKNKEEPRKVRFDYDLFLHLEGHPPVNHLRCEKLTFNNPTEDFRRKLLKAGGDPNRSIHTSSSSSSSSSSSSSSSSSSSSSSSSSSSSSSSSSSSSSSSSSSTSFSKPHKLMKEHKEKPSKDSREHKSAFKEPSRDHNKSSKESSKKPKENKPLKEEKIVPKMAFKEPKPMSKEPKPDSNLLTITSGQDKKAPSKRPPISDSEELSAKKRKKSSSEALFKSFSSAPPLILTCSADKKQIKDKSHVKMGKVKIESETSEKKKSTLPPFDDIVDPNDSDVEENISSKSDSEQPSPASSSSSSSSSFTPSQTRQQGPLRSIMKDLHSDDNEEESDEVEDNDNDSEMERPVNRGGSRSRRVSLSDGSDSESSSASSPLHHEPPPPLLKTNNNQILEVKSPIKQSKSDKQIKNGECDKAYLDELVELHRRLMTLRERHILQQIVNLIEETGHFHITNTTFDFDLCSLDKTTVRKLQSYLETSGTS
`CC(=O)Nc1cc(-c2ccc(N3CCN(C)CC3)cc2)cn2c(-c3ccc(F)cc3)cnc12`: the inhibition is 26.2% (active).
Turning to `C[C@H](CO)N1C[C@H](C)[C@H](CN(C)Cc2ccc3c(c2)OCO3)OCCCC[C@H](C)Oc2ccc(NC(=O)c3ccccc3)cc2C1=O`, the inhibition was 4.39%.
Regarding `O=C(C[C@H]1CC[C@H]2[C@@H](COC[C@H](O)CN2C(=O)c2ccncc2)O1)NCc1cc(F)cc(F)c1`, the inhibition is -16%.
In the case of `CC(C)NC(=O)N(C)C[C@H]1OCCCC[C@H](C)Oc2ccc(NS(=O)(=O)c3ccc(Cl)cc3)cc2C(=O)N([C@@H](C)CO)C[C@H]1C`, the inhibition is -0.682%.
The same measure for `Cc1noc(C)c1NC(=O)N(C)C[C@@H]1OCCCC[C@H](C)Oc2ccc(NC(=O)NC3CCCCC3)cc2C(=O)N([C@H](C)CO)C[C@H]1C`: -0.856%; for `O=C(NCCCN1CCN(c2ccc(F)cc2)CC1)Nc1ccc([N+](=O)[O-])cc1`: 25.7% (active); for `Cc1ccc(N2CC(C(=O)NCCS(=O)(=O)N3CCN(c4ccccc4)CC3)CC2=O)cc1` (stereo not drawn): 0.43%.
On to `O=C(C[C@@H]1CC[C@@H]2[C@H](COC[C@@H](O)CN2S(=O)(=O)c2ccccc2)O1)NCC1CCCCC1`, for which the inhibition was 33.9% (active).
For the molecule `C[C@H](CO)N1C[C@H](C)[C@H](CN(C)Cc2ccc(C(F)(F)F)cc2)Oc2ccc(N(C)C)cc2CC1=O`, the inhibition is 15.8%.
On to `Cc1ccccc1C(=O)N1CCN(c2ccc(NC(=O)c3cccs3)cc2)CC1`, for which the inhibition is 0.817%.
In the case of `CCC(=O)N1C[C@@H](C)[C@H](OC)CN(C)C(=O)c2cc(NC(=O)NC3CCCC3)ccc2OC[C@H]1C`, the inhibition was -2.77%.
The same measure for `COc1ccccc1NC(=O)N1CCCCN2[C@H](CO)[C@H](c3ccc(C#CC4CC4)cc3)[C@@H]2C1`: 6.56%; for `Nc1ccc(N=Nc2ccccc2Cl)c(N)n1`: 31.4% (active).
As to `CC(C)CC#Cc1ccc([C@@H]2[C@@H](CO)N3C(=O)CN(C(=O)Nc4ccc(F)cc4)C[C@H]23)cc1`, the inhibition was 5.86%.
For the molecule `COc1cccc(S(=O)(=O)Nc2ccc3c(c2)[C@H]2C[C@H](CC(=O)N4CCCCC4)O[C@@H](CO)[C@H]2O3)c1`, the inhibition was 0.52%.
As to `COc1ccc(N2CCN(S(=O)(=O)c3ccc4c(c3)N(C(C)=O)CCO4)CC2)cc1`, the inhibition was 1.85%.
`CCCNC(=O)N1C[C@H](C)[C@@H](OC)CN(C)C(=O)c2ccc(NC(=O)CC)cc2OC[C@@H]1C`: the inhibition is -2.2%.
As to `CO[C@@H]1CN(C)C(=O)c2ccc(NC(=O)C3CC3)cc2OC[C@H](C)N(C(=O)c2ccccc2)C[C@@H]1C`, the inhibition was -0.663%.
The same measure for `CO[C@@H]1CN(C)C(=O)c2ccc(NC(=O)c3ccccc3F)cc2OC[C@@H](C)N(CC2CCOCC2)C[C@H]1C`: 1.64%.
On to `CNC(=O)CN1C(=O)NC(c2ccccc2)(c2ccccc2)C1=O`, for which the inhibition is 0.637%.
With `O=C(c1ccc(F)cc1)n1c(=S)nc2ccccn21`, the inhibition is 37.5% (active).
Consider `C[C@@H]1CN([C@@H](C)CO)C(=O)c2cc(-c3cccnc3)cnc2O[C@@H]1CN(C)C(=O)C1CC1`, for which the inhibition was -2.51%.
Consider `COc1ccc(/C=C/C(=O)OCC(=O)NCc2cccs2)cc1OC`, for which the inhibition is 2.43%.
On to `CCN(CC(=O)Nc1ccc(NC(C)=O)cc1)C(=O)C1CC(=O)N(c2ccc3c(c2)OCCO3)C1` (stereo not drawn), for which the inhibition is 28% (active).
For `C[C@@H]1CCCCO[C@H](CN(C)S(=O)(=O)c2cn(C)cn2)[C@@H](C)CN([C@@H](C)CO)C(=O)c2cc(NC(=O)CCC(F)(F)F)ccc2O1`, the inhibition is -0.444%.
For `Cc1c(C)n(Cc2ccc(Cl)cc2)c2ccc(C(=O)NCCCN3CCOCC3)cc12`, the inhibition is 26.6% (active).
For `CCCC#Cc1ccc([C@@H]2[C@@H](CO)N3C(=O)CN(C(=O)c4ccncc4)C[C@@H]23)cc1`, the inhibition is -2.52%.
With `CN(Cc1c(F)cccc1Cl)C(=O)CNC(=O)c1ccc2c(c1)OCO2`, the inhibition was 34.1% (active).
The same measure for `COc1ccc2c(c1)c(=Cc1ccc(N(C)C)cc1)c1cc(-c3ccccc3)[n+](C)n12`: 67.9% (active).
The same measure for `NC(=O)CSc1nnc(NC(=O)c2ccc3ccccc3c2)s1`: -1.88%; for `O=C(Cc1c[nH]c2ccccc12)N/N=C/c1cccc(F)c1`: 2.76%; for `N#C[C@@H]1[C@H](c2ccccc2C2=CCCCC2)[C@@H](CO)N1S(=O)(=O)c1cccc(F)c1`: -2.55%.
Take `C[C@H](CO)N1C[C@H](C)[C@@H](CN(C)Cc2ccc(Oc3ccccc3)cc2)Oc2ccc(NS(=O)(=O)c3ccc(F)cc3)cc2CC1=O`: the inhibition is 1.77%.
`COc1ccc([N+](=O)[O-])cc1N(CC(=O)Nc1ccccc1C(=O)N1CCOCC1)S(C)(=O)=O`: the inhibition is 1.49%.
In the case of `Cc1ccc(CN2CCN(c3ncccn3)CC2)c(C)c1`, the inhibition is -1.37%.
Take `Cc1cccc(S(=O)(=O)N2CCCCN3[C@@H](CO)[C@H](c4ccc(-c5cccnc5)cc4)[C@@H]3C2)c1`: the inhibition is -0.659%.
The same measure for `Cc1ccc(Nc2nc(Cl)c(C=O)s2)cc1`: -4.45%.
`CN(C)C(=O)C[C@@H]1CC[C@@H](NC(=O)NC2CCCC2)[C@@H](CO)O1`: the inhibition is -1.49%.
In the case of `O=C(Nc1nnc(SCc2c(Cl)cccc2Cl)s1)c1cccc([N+](=O)[O-])c1`, the inhibition is 1.85%.
In the case of `O=C(C[C@@H]1CC[C@H]2[C@@H](COC[C@H](O)CN2S(=O)(=O)c2ccccc2)O1)NCCN1CCCC1`, the inhibition was -0.246%.
With `COc1ccccc1-c1cc(NC(C)=O)c2ncc(-c3ccc(F)cc3)n2c1`, the inhibition is -6.86%.
The same measure for `COc1ccc2c3c([nH]c2c1)[C@H](CO)N(C(=O)c1ccncc1)CC31CCN(C(=O)c2ccncc2)CC1`: 3.61%; for `Cc1ccccc1C(=O)Nc1ccccc1NC(=O)c1ccccc1C`: 0.679%.
